According to PubChem BioAssay (NCATS):
Results filed as inconclusive are left out. Activity calls are given as the source filed them. Unless noted, calls follow the shape of the dose curve; as a rule, active = well fitted curve in the direction sought with a large enough effect; inconclusive = small, poorly fitted or top-dose-only effect, or another doubt; inactive = no such curve, though single readings can be large; an effect the other way counts as inactive or inconclusive.

How the values were obtained:
[1] = Cell Viability - BJ (AID 421; calls by dose curve;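 also: potency is read from the fitted curve at half-maximal effect; cells exposed to compound for 40 hours at 37 °C before readout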); details: BJ fibroblast viability, qHTS
Procedure, shortened: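 Normal human BJ foreskin fibroblasts, 1500/well in complete medium, treated 40 hr at 37 °C. Cellular ATP by CellTiter-Glo luminescence; normalized to DMSO and 100 uM tamoxifen, AC50 from Hill fit.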

[2] = Cell Viability - Jurkat (AID 426;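 active = dose-dependent loss of cell ATP signal giving a full or clear fitted curve, ranked by lower potency value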; also: potency is read from the fitted curve at half-maximal effect); details: qHTS
Procedure, shortened: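 Cytotoxicity was scored as loss of cellular ATP, measured by luciferase-based luminescence, in Jurkat clone E6-1 cells after 40 h compound treatment; tamoxifen and doxorubicin served as positive controls.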

[3] = Cell Viability - Hek293 (AID 427;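 active = compounds whose dose-response curve shows a full or clear partial loss of cell viability, called from curve shape rather than a numeric limit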;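 also: potency is read from the fitted curve at half-maximal effect; cells exposed to compound for 40 hours at 37 °C before reading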); details: qHTS
Procedure, shortened: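 HEK293 cells in complete medium were exposed to compound for 40 hr at 37 °C, then cellular ATP was read by CellTiter-Glo luminescence. Data were normalized to DMSO (basal) and 100 uM tamoxifen (100% inhibition), and AC50 came from Hill fits.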

[4] = Cell Viability - HepG2 (AID 433; calls by dose curve;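 also: potency is read from the fitted curve at half-maximal effect; potency for ATP loss meaning cytotoxicity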); details: qHTS
Procedure, shortened: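 Cytotoxicity read as ATP loss (CellTiter-Glo luminescence) after 40 hr compound exposure of HepG2, 1500 cells/well, 37 °C. AC50 by Hill equation; 0% set by DMSO, 100% inhibition by 100 uM tamoxifen.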

[5] = Cell Viability - MRC5 (AID 434; calls by dose curve;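 also: potency is read from the fitted curve at half-maximal effect; potency reflects cytotoxicity seen as loss of intracellular ATP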); details: MRC5 lung fibroblast viability, qHTS
Procedure, shortened: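 AC50 values come from Hill-equation fits of intracellular ATP loss, measured by CellTiter-Glo luminescence. Normal lung fibroblasts (MRC5) had 40 hr compound treatment at 37 C, normalized between DMSO and 100 uM tamoxifen.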

[6] = Cell Viability - SK-N-SH (AID 435; calls by dose curve; also: potency is read from the fitted curve at half-maximal effect); details: SK-N-SH neuroblastoma cell viability qHTS
Procedure, shortened: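 qHTS cytotoxicity: CellTiter-Glo ATP luminescence after 40 h compound exposure of human neuroblastoma SK-N-SH cells at 37 °C. AC50 derived by Hill-equation fitting, with DMSO as basal and 100 uM tamoxifen as full inhibition.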

[7] = biological target: Mitogen-activated protein kinase 10 (Mus musculus) (UniProt Q61831); test: JNK3 AlphaScreen Assay (AID 530; active = well fitted curve in either direction with a large enough effect, not every such curve was filed as active;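 also: kinase came from lysate of stimulated human HepG2 cells; signal reports phosphorylation of biotinylated GST-cJun 1-79 at Ser73 with 10 µM ATP; % is scaled to controls: 0 for no effect and ±100 for the full control effect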); details: JNK3 lysate, c-Jun phosphorylation; series mostly up to 57.1 µM
Procedure, shortened: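 Kinase buffer: 20 mM Tris-HCl pH 7.6, 10 mM MgCl2, 1 mM DTT, 0.1 mM Na3VO4, 0.01% Tween-20; ATP 10 uM. Substrate biotin-GST-cJun(1-79), enzyme from activated HepG2 lysates. Detection by Ser73 phospho-antibody AlphaScreen.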

[8] = Cell Viability - N2a (AID 540); details: N2a mouse neuroblastoma cell viability; activity change, negative = cytotoxicity: at 92.2 µM (top of the series);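 also: plate controls were DMSO alone for no effect and tamoxifen control for full effect; nearly all actives have a fitted effect of over 45% in size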
Procedure, shortened: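 In this qHTS cytotoxicity screen, ATP-dependent luciferase luminescence reports viable N2a cells after a 40 hr compound exposure in complete culture medium. Potencies are AC50 values from standard Hill equation fits.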

[9] = Cell Viability - NIH 3T3 (AID 541); details: NIH 3T3 cell viability, qHTS; activity change, negative = cytotoxicity: at 92.2 µM (top of the series);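 also: plate controls were DMSO alone for no effect and tamoxifen positive control for full effect; nearly all actives have a fitted effect of over 25% in size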
Procedure, shortened: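 In this cytotoxicity screen, acute toxicity is scored as an ATP drop measured by CellTiter-Glo in NIH 3T3 fibroblasts following a 40 hr, 37 °C incubation with compound.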

[10] = Cell Viability - HUV-EC-C (AID 542); details: HUV-EC-C endothelial cell viability, qHTS; series mostly up to 92.2 µM; also: % is scaled to controls: 0 for no effect and ±100 for the full control effect; nearly all actives have a fitted effect of over 35% in size
Procedure, shortened: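 Concentration-dependent ATP loss in HUV-EC-C cells is the measure. Exposure lasts 40 hr at 37 °C; luminescence follows CellTiter-Glo addition, and Hill fits give AC50.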

[11] = Cell Viability - H-4-II-E (AID 543); details: H-4-II-E rat hepatoma viability; series mostly up to 92.2 µM; also: % is scaled to controls: 0 for no effect and ±100 for the full control effect; nearly all actives have a fitted effect of over 35% in size
Procedure, shortened: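 AC50 from Hill-modelled qHTS concentration-response curves. H-4-II-E rat hepatoma cells in complete medium, 40 hr exposure at 37 °C, viability by CellTiter-Glo ATP luminescence.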

[12] = Cell Viability - SH-SY5Y (AID 544); details: SH-SY5Y neuroblastoma cell viability; viability change, negative = cytotoxic: at 92.2 µM (top of the series); also: nearly all actives have a fitted effect of over 55% in size
Procedure, shortened: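 Quantitative HTS in SH-SY5Y neuroblastoma cells, 40 hr treatment at 37 °C, ATP content by luciferase luminescence; AC50 from Hill fits.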

[13] = Cell Viability - Renal Proximal Tubule (AID 545); details: renal proximal tubule cells viability, primary cells of rat origin; series mostly up to 91.7 µM; also: nearly all actives have a fitted effect of over 40% in size
Procedure, shortened: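 Viability taken as intracellular ATP (CellTiter-Glo luminescence) after 40 hr, 37 °C compound treatment of primary proximal tubule cells from rat kidney, 1000 cells/well; Hill-equation fits of qHTS concentration-response data gave AC50.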

[14] = Cell Viability - Mesenchymal (AID 546); details: mesenchymal cells viability, qHTS; series mostly up to 91.7 µM;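 also: cells exposed to compound for 40 hours before reading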
Procedure, shortened: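 CellTiter-Glo luminescence (intracellular ATP, 20 min room temperature) after 40 hr compound exposure at 37 °C of 1000 glomerulus-derived human kidney mesenchymal cells/well; AC50 values obtained by fitting qHTS concentration-response data to the Hill equation.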

[15] = Cellular Toxicity (caspase-3) HepG2 (AID 654); details: HepG2 caspase-3 activation, luminescence; series mostly up to 92.2 µM;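 also: cells exposed to compound for 16 hours before reading; 0% = DMSO alone and 100% = caspase signal from 100 µM tamoxifen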
Procedure, shortened: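 Concentration-response AC50 values reflect caspase-3/7 induction in HepG2 cells after 16 hours of compound exposure, quantified by luminescence from liberated aminoluciferin and referenced to 100 uM tamoxifen as full stimulation.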

[16] = Cellular Toxicity (caspase-3) Jurkat (AID 655); details: Jurkat caspase-3 activation, luminescence; caspase-3 activation: at 92.2 µM (top of the series), DMSO = 0%, tamoxifen = 100%;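 also: cells exposed to compound for 16 h at 37 °C before reading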
Procedure, shortened: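 Luminescent Caspase-Glo 3/7 read-out (20 min, room temperature) after 16 h compound treatment at 37 C of 5000 Jurkat cells per well. AC50 derived by Hill-equation fitting, scaled between DMSO basal and 100 uM tamoxifen stimulation.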

[17] = Cellular Toxicity (caspase-3) HUV-EC-C (AID 656); details: HUV-EC-C cells, caspase-3 activation (apoptosis), vehicle = 0, 100 µM tamoxifen = 100%; series mostly up to 92.2 µM
Procedure, shortened: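 Luminescent Caspase-Glo 3/7 readout after 16 h, 37 °C compound exposure of HUV-EC-C endothelial cells, 1000 per well, complete medium. AC50 derived by Hill fitting, with DMSO as baseline and 100 uM tamoxifen as full activation.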

[18] = Cellular Toxicity (caspase-3) MRC-5 (AID 659); details: MRC-5 cells, luminescence, normalized: DMSO 0%, 10 µM staurosporine 100%; series mostly up to 91.7 µM
Procedure, shortened: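 Luminescent Caspase-Glo 3/7 read-out (1 h, room temperature) after a 16 h, 37 °C compound exposure of MRC-5 lung fibroblasts at 1500 cells/well. Concentration-response AC50 from Hill equation; 0% DMSO, 100% 10 uM staurosporine.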

[19] = Cellular Toxicity (caspase-3) SHSY5Y (AID 657); details: SH-SY5Y caspase-3 activation, DMSO zero, 10 µM staurosporine = 100%; series mostly up to 91.7 µM
Procedure, shortened: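 Luminescent Caspase-Glo 3/7 read-out, 1 hr room temperature, follows 16 hours of compound treatment of SH-SY5Y cells at 37 °C. Normalization: DMSO basal, 10 uM staurosporine as 100%; AC50 values from Hill-equation concentration-response fits.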

[20] = Cellular Toxicity (caspase-3) BJ (AID 658); details: BJ fibroblasts, luminescence, normalized: DMSO 0%, staurosporine 100%; series mostly up to 91.7 µM
Procedure, shortened: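 Caspase-Glo 3/7 luminescence, read 1 hr after reagent at room temperature, in normal BJ fibroblasts exposed 16 hours at 37 °C. AC50 values from Hill-equation concentration-response, scaled between DMSO basal and 10 uM staurosporine as 100%.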

Cc1ccc2ccccc2c1[N+](=O)[O-]
inactive: Potency [1] > 92 µM | Potency [2] > 92 µM | Potency [3] > 92 µM | Potency [4] > 92 µM | Potency [5] > 92 µM | Potency [6] > 92 µM | outcome [7] | activity change, negative = cytotoxicity [8] -10.2% | Potency [9] | Potency [10] | Potency [11] | Potency [12] | Potency [13] | Potency [14] | Potency [15] | caspase-3 activation [16] -0.271% | outcome [17] | outcome [18]

C[C@@H]1CC2(OC3C[C@@]4(C)C5=CC[C@H]6C(C)(C)C(O[C@@H]7OC[C@@H](O)[C@H](O)[C@H]7O)CC[C@@]67C[C@@]57CC[C@]4(C)C31)OC(O)C1(C)OC21 (some centres undefined)
inactive: Potency [1] > 92 µM | Potency [2] > 92 µM | Potency [3] > 92 µM | Potency [4] > 92 µM | Potency [5] > 92 µM | Potency [6] > 92 µM | outcome [7] | activity change, negative = cytotoxicity [8] -8.85% | Potency [9] | Potency [10] | Potency [11] | Potency [12] | Potency [13] | Potency [14] | caspase-3 activation [16] 2.56% | outcome [17] | outcome [19] | outcome [20] | outcome [18]

C1CCCC1
inactive: Potency [1] > 92 µM | Potency [2] > 92 µM | Potency [3] > 92 µM | Potency [4] > 92 µM | Potency [5] > 92 µM | Potency [6] > 92 µM | outcome [7] | activity change, negative = cytotoxicity [8] 7.78% | Potency [9] | Potency [10] | Potency [11] | Potency [12] | Potency [13] | Potency [14] | Potency [15] | caspase-3 activation [16] -0.234% | outcome [17] | outcome [18]

O=C(O)c1c(Cl)cccc1Cl
inactive: Potency [1] > 92 µM | Potency [2] > 92 µM | Potency [3] > 92 µM | Potency [4] > 92 µM | Potency [5] > 92 µM | Potency [6] > 92 µM | outcome [7] | activity change, negative = cytotoxicity [8] -6.78% | Potency [9] | Potency [10] | Potency [11] | Potency [12] | Potency [13] | Potency [15] | caspase-3 activation [16] 0.737% | outcome [17] | outcome [19] | outcome [18]

Cc1ccc(C)c(N)c1
inactive: Potency [1] > 92 µM | Potency [2] > 92 µM | Potency [3] > 92 µM | Potency [4] > 92 µM | Potency [5] > 92 µM | Potency [6] > 92 µM | outcome [7] | activity change, negative = cytotoxicity [8] -15.8% | Potency [9] | Potency [10] | Potency [11] | Potency [12] | Potency [13] | Potency [14] | caspase-3 activation [16] 0.403% | outcome [17] | outcome [19] | outcome [20] | outcome [18]

C=CCCCCCC
inactive: Potency [1] > 92 µM | Potency [2] > 92 µM | Potency [3] > 92 µM | Potency [4] > 92 µM | Potency [5] > 92 µM | Potency [6] > 92 µM | outcome [7] | activity change, negative = cytotoxicity [8] 6.33% | Potency [9] | Potency [10] | Potency [11] | Potency [12] | Potency [13] | Potency [15] | caspase-3 activation [16] -1.08% | outcome [17] | outcome [19] | outcome [20] | outcome [18]

Clc1cc(Cl)cc(Cl)c1
inactive: Potency [1] > 92 µM | Potency [2] > 92 µM | Potency [3] > 92 µM | Potency [4] > 92 µM | Potency [5] > 92 µM | Potency [6] > 92 µM | outcome [7] | activity change, negative = cytotoxicity [8] 4.86% | Potency [9] | Potency [10] | Potency [11] | Potency [12] | Potency [13] | Potency [14] | caspase-3 activation [16] 0.897% | outcome [17] | outcome [19] | outcome [20] | outcome [18]

Nc1cccc(C(F)(F)F)c1
inactive: Potency [1] > 92 µM | Potency [2] > 92 µM | Potency [3] > 92 µM | Potency [4] > 92 µM | Potency [5] > 92 µM | Potency [6] > 92 µM | outcome [7] | activity change, negative = cytotoxicity [8] 0.982% | Potency [9] | Potency [10] | Potency [11] | Potency [12] | Potency [13] | Potency [15] | caspase-3 activation [16] -0.253% | outcome [17] | outcome [19] | outcome [20] | outcome [18]
